Here are results for 96 compounds from PubChem BioAssay AID372 (MTDP, 2006).

Screen size: about 100,000 compounds; about 770 (0.77%) were called active. Cut-off read from the data, not from the text of the source: active = inhibition above about 50%; inactive = the rest. The sample as a whole holds a higher share of actives than the screen did.

This experiment has as its target Gag-Pol polyprotein (Human immunodeficiency virus type 1 group M subtype B (isolate HXB2)) (UniProt P04585). The experiment can be described thus: RNase H inhibition, HIV 1 Gag Pol polyprotein, FRET biochemical assay, screening (AID 372). The settings on record: HIV-1 RT RNase H, FRET RNA/DNA substrate fluorescence; at 10 µM; hits give high values.
For orientation: inhibition means the share of the control response that was lost under treatment. Consider `O=C(Nc1ccc2c(c1)C(=O)c1ccccc1C2=O)c1ccccc1`, for which the inhibition is 15% (inactive).
The result for `COc1ccc(S(=O)(=O)N2CCN(CCN3C(=O)c4cccc5cccc(c45)C3=O)CC2)cc1` reads 15% (inactive); that for `CCN(CC)c1ccc(/C=C2\C(=O)N(c3nc(-c4ccc(Cl)cc4)cs3)N=C2c2ccccc2)cc1`, 8% (inactive); that for `CCOc1ccc(OCCCCOc2ccccc2C)cc1`, 18% (inactive).
The value for `CCCOc1ccc(/C=C2/C(=O)NC(=O)N2C(C)=O)cc1OC` was 0% (inactive).
The result for `O=C1NC(=O)N(c2cccc(F)c2)C(=O)/C1=C/c1cccn1-c1ccc(Cl)cc1` reads 59% (active).
As to `O=C1C=CC(=NS(=O)(=O)c2ccc(F)cc2)C=C1`, the inhibition was 43% (inactive).
The value for `CC(/C=C/c1ccccc1)=N/NS(C)(=O)=O` was 3% (inactive); that for `Cc1cccc(N2CCN(C(=O)c3c(-c4ccccc4Cl)noc3C)CC2)c1C` was 9% (inactive).
Take `O=C1/C(=C\c2ccc(O)c(O)c2)SC(=S)N1c1cccc(C(F)(F)F)c1`: the inhibition is 48% (inactive).
The value for `O=C1CC(SC(=NCc2ccc3c(c2)OCO3)Nc2ccccc2)C(=O)N1` (stereo unspecified) was 0% (inactive).
On to `CCN1C(=O)/C(=C/c2ccc(C)o2)C(=O)NC1=S`, for which the inhibition was 21% (inactive).
`COc1ccc(Cl)cc1C(=O)Nc1sc(C)c(C)c1C#N`: the inhibition is 74% (active).
The result for `COc1cccc(NC(=O)Nc2nnc(-c3ccccc3F)s2)c1` reads 53% (active).
The result for `COc1cc(Cc2ccc(N/C=C/C(=O)c3ccc(Br)cc3)c(OC)c2)ccc1N/C=C/C(=O)c1ccc(Br)cc1` reads 25% (inactive); that for `CC(C)(C)C1=CC(C(C)(C)C)=C(Cl)C(=O)C1=O`, 69% (active); that for `COC(=O)/C=C1\SC(=Nc2ccccc2)NC1=O`, 6% (inactive).
The result for `O=C(N/N=C/c1ccc(O)cc1O)c1cc(Br)cc(Br)c1O` reads 12% (inactive); that for `COc1ccc(/C=C/C(=O)NC(=S)Nc2ccc(I)cc2)cc1`, 8% (inactive); that for `CC1=CC(C)(C)N(C(=O)CSc2nc3ccccc3s2)c2cc(C)ccc21`, 20% (inactive).
Regarding `O=C(Nc1ncc(Cc2cccc([N+](=O)[O-])c2)s1)c1cccc([N+](=O)[O-])c1`, the inhibition is 11% (inactive).
Regarding `Cc1cc(C)c(OCCCCN2CCC(C)CC2)c(C)c1`, the inhibition is 10% (inactive).
The result for `CCOC(=O)c1c(NC(=O)c2cc(-c3ccccc3)nc3ccccc23)sc(C(N)=O)c1C` reads 24% (inactive); that for `COc1ccc(/C=C2/SC(=S)NC2=O)cc1I`, 39% (inactive); that for `O=C(Nc1cccc(Cl)c1Cl)c1ccc(-c2ccc(Br)cc2)o1`, 57% (active).
Turning to `Fc1ccccc1COc1cccc(/C=N/Nc2ccccc2)c1`, the inhibition is 11% (inactive).
The value for `CCSc1nc(-c2ccccc2)nc(C(Cl)Cl)n1` was 25% (inactive).
The value for `COc1ccc(Cl)cc1S(=O)(=O)Oc1ccc(Cl)cc1` was 39% (inactive); that for `CCc1c(C)sc(NC(=O)C2CCCO2)c1C(N)=O` (stereo unspecified) was 0% (inactive).
As to `Cc1ccc2nc(-c3ccc(NC(=S)NC(=O)c4ccccc4F)cc3)sc2c1`, the inhibition was 52% (active).
As to `COc1cccc2cc(-c3csc(Nc4ccc(C(C)=O)cc4)n3)c(=O)oc12`, the inhibition was 14% (inactive).
The value for `Cc1ccccc1C(=O)Nc1ccc2c(c1)C(=O)c1ccccc1C2=O` was 18% (inactive).
In the case of `Cc1cc(C)c(N2C(=O)c3ccc(-c4nc5ccccc5c(=O)o4)cc3C2=O)c(C)c1`, the inhibition was 54% (active).
The value for `Cc1ccc(F)cc1Nc1nnc(-c2cc3c(ccc4ccccc43)oc2=O)s1` was 5% (inactive); that for `Cc1ccc(-c2nc3cc(Cl)cc(Cl)c3o2)cc1NC(=O)Cc1ccc(Cl)cc1` was 38% (inactive); that for `COc1cc(-c2nc3ccccn3c2/N=C/c2cccc([N+](=O)[O-])c2)ccc1O` was 17% (inactive).
With `COc1ccc([N+](=O)[O-])cc1N1C(=O)C=CC1=O`, the inhibition is 4% (inactive).
The result for `CCOc1ccc(NC(=S)NC(=O)/C=C/c2ccc(OC)cc2)c([N+](=O)[O-])c1` reads 60% (active).
The result for `O=C(COc1ccc(Br)cc1Cl)Nc1ccccc1Cl` reads 31% (inactive).
On to `O=C(COC(=O)c1cc(-c2ccccc2)nc2ccc(Cl)cc12)c1ccc([N+](=O)[O-])cc1`, for which the inhibition was 4% (inactive).
The value for `COCCOC(=O)C1=C(C)NC(=S)NC1c1cc(OC)ccc1OC` (stereo unspecified) was 15% (inactive); that for `COc1cc(/C=C2\SC(=S)N(Nc3ccccc3)C2=O)ccc1O` was 37% (inactive).
The value for `O=C1c2ccccc2C(=O)N1CC(O)Cn1c2ccc(Br)cc2c2cc(Br)ccc21` (stereo unspecified) was 16% (inactive); that for `CN1C(=O)NC(=O)/C(=C/c2ccc(-c3cc([N+](=O)[O-])ccc3Cl)o2)C1=O` was 20% (inactive); that for `COc1ccc2ccccc2c1/C=C1/C(=O)NC(=O)N(Cc2ccco2)C1=O` was 50% (active).
Consider `O=C(/C=C/c1ccc(-c2cc(Cl)cc(Cl)c2)o1)c1ccccc1`, for which the inhibition is 51% (active).
Consider `O=C(NC(=S)Nc1ccc(O)c(-c2nc3ccccc3s2)c1)c1ccc(F)cc1`, for which the inhibition is 46% (inactive).
The value for `CCC(=O)Nc1ccc(NC(=O)COc2ccc(Cl)cc2Cl)cc1` was 27% (inactive).
The value for `O=P(CCCO)(c1ccc(Cl)cc1)c1ccc(Cl)cc1` was 1% (inactive); that for `O=C(NC(=S)Nc1cccc(-c2nc3ccccc3s2)c1)c1cccs1` was 7% (inactive); that for `CC1(C)CC(=O)C(C=NC2CCCCCCC2)=C(O)C1` was 3% (inactive).
The result for `O=C1C(=O)N(CN2CCOCC2)c2ccc(Br)cc21` reads 18% (inactive).
As for `COC(=O)c1ccc(CSc2nnc(CCCN3C(=O)c4cccc5cccc(c45)C3=O)n2-c2ccccc2)cc1`, the inhibition is 15% (inactive).
The value for `O=C(Nc1ccc(-c2nc3ccccc3o2)c(O)c1)c1ccc(-c2cccc(Cl)c2)o1` was 10% (inactive); that for `COc1cccc(/C=N/N2CCN(Cc3cccc4ccccc34)CC2)c1O` was 8% (inactive); that for `O=C1NC(=Nc2cccc(Cl)c2Cl)S/C1=C\c1ccc(O)c(O)c1` was 89% (active).
Turning to `Cc1ccccc1-n1c(O)c(/C=C2\C=CC=N2)c(=O)[nH]c1=O`, the inhibition is 1% (inactive).
The value for `O=C(N/N=C/c1ccc(Cl)c([N+](=O)[O-])c1)c1cc2ccccc2o1` was 59% (active); that for `Cc1nnc(C)n1/N=C/c1ccc(Cl)cc1` was 2% (inactive).
Turning to `Cc1cc2nn(-c3ccc(Cl)cc3)nc2cc1NC(=O)c1ccccc1Br`, the inhibition was 52% (active).
The value for `CCOc1ccc(/C=C/c2c([N+](=O)[O-])c(=O)n(C)c(=O)n2C)cc1` was 16% (inactive); that for `C/C(=N\N1CCN(Cc2cccc3ccccc23)CC1)c1cccs1` was 19% (inactive); that for `Cc1ccc(-c2cc(=O)c3cc(C)ccc3o2)cc1` was 11% (inactive).
Turning to `O=C(N=Nc1c(O)[nH]c2ccc(Br)cc12)C1COc2cc3ccccc3cc2O1` (stereo unspecified), the inhibition is 4% (inactive).
Turning to `Nc1ncc(Cc2ccc(F)cc2)s1`, the inhibition is 6% (inactive).
As for `O=C(O)C1CCCCC1C(=O)NCc1ccccc1` (stereo unspecified), the inhibition is 0% (inactive).
Take `Cc1ccc2nc(-c3ccc(Cl)c(NC(=S)NC(=O)c4ccccc4C)c3)oc2c1`: the inhibition was 42% (inactive).
The value for `CCOC(=O)c1ccc(NC(=O)CSc2nnnn2-c2c(C)cc(C)cc2C)cc1` was 55% (active); that for `COc1cc(/C=C2/SC(=S)NC2=O)ccc1OCc1ccccc1C#N` was 46% (inactive).
As to `COc1cc(NC(=O)c2ccccc2F)ccc1NC(=O)c1cc2ccccc2o1`, the inhibition was 24% (inactive).
The value for `COC(=O)c1ccc(COc2ccc3c(c2)oc(=O)c2cc(OC)ccc23)cc1` was 59% (active); that for `COc1ccc(I)cc1S(=O)(=O)Oc1cccc2ccc(C)nc12` was 25% (inactive); that for `COC(=O)c1cc(NC(=S)NC(=O)c2ccccc2)cc(C(=O)OC)c1` was 21% (inactive).
`Cc1ccc(Sc2ccc(/C=C3/SC(=S)N(C)C3=O)o2)cc1`: the inhibition is 45% (inactive).
For `N#Cc1cc2c(N)c(C(=O)c3ccccc3)sc2nc1N`, the inhibition was 8% (inactive).
The value for `O=S(=O)(Oc1ccc2ccccc2c1)c1cc(Cl)c(Cl)cc1Cl` was 58% (active).
The value for `CCOC(=O)C1=C(C)NC2=C(C(=O)CC(c3ccccc3)C2)C1c1cccc([N+](=O)[O-])c1` (stereo unspecified) was 15% (inactive); that for `Cc1sc(NC(=O)c2ccco2)c(C#N)c1C` was 7% (inactive); that for `CCOc1ccccc1NC(=O)CSCc1ccccc1Cl` was 51% (active).
Consider `CC1(C)NC(=O)N(CC(O)CN(c2cccc([N+](=O)[O-])c2)S(=O)(=O)c2ccccc2)C1=O` (stereo unspecified), for which the inhibition is 0% (inactive).
On to `CCCCCC/C(=N\NC(=O)c1ccncc1)c1ccccc1`, for which the inhibition was 5% (inactive).
Consider `O=C(Cn1cc(/C=C2/C(=O)NC(=O)N(c3cccc(F)c3)C2=O)c2ccccc21)Nc1ccccc1`, for which the inhibition was 46% (inactive).
The result for `CCOc1ccc(NC(=O)c2c(NC(=O)C(C)(C)C)sc3c2CCCC3)cc1` reads 13% (inactive).
`O=C(NN1CCOCC1)c1ccc(Br)cc1`: the inhibition is 2% (inactive).
The value for `COc1ccc(/C=C2\SC(=S)N(Nc3ccccc3)C2=O)cc1OC` was 55% (active); that for `COc1cc(S(=O)(=O)Oc2ccc(OCc3ccccc3)cc2)ccc1Cl` was 5% (inactive); that for `Cc1cccc(N2C(=O)NC(=O)/C(=C\c3cccn3-c3ccc(Br)cc3)C2=O)c1` was 27% (inactive).
For the compound `O=C(N/N=C/c1ccc(I)cc1)C1CC(=O)N(c2ccccc2)C1` (stereo unspecified), the inhibition was 9% (inactive).
In the case of `COc1ccc(Nc2ccc(C(F)(F)F)cc2[N+](=O)[O-])cc1`, the inhibition is 7% (inactive).
The value for `COc1cccc(C(=O)NC(=S)Nc2ccc(-c3nc4cc(C)ccc4o3)c(O)c2)c1` was 53% (active).
The result for `COc1cccc(C(=O)Nc2ccc(-c3cc4ccccc4oc3=O)cc2)c1` reads 45% (inactive); that for `CC(=O)Nc1nc(-c2ccccc2)nc(C)c1C(C)=O`, 6% (inactive); that for `O=C(/C=C/c1cccc([N+](=O)[O-])c1)Nc1ccc2nn(-c3ccccc3)nc2c1`, 43% (inactive).
Take `CCOC(=O)C1CCCN(C(=O)c2cc(C(=O)OC)cc([N+](=O)[O-])c2)C1` (stereo unspecified): the inhibition was 16% (inactive).
The result for `COc1cc(/C=C2\SC(=O)N(c3ccccc3)C2=O)ccc1O` reads 27% (inactive).
For the compound `O=C1OC(c2ccccc2)=N/C1=C\c1ccc(F)c(Br)c1`, the inhibition is 16% (inactive).
